The results in this text go back to PubChem BioAssay AID588591 (National Center for Advancing Translational Sciences (NCATS), 2011).

Out of some 390,000 compounds screened, about 4,700 (1.2%) were called active. Another 4% or so got no clear call; they are omitted. Calls come from the whole dose curve; as a rule, active = well fitted inhibition curve with a large enough effect; inconclusive = small, poorly fitted or top-dose-only effect, or another doubt; inactive = no such curve, though single readings can be large or run the other way. For the sample, actives were picked, then their nearest neighbours and some compounds at random.
% is set by controls: 0 for no effect and ±100 for the full control effect; potency is the fitted concentration of half-maximal effect.

Sequence of DNA polymerase eta (Homo sapiens) (Q9Y253 whole entry, looked up): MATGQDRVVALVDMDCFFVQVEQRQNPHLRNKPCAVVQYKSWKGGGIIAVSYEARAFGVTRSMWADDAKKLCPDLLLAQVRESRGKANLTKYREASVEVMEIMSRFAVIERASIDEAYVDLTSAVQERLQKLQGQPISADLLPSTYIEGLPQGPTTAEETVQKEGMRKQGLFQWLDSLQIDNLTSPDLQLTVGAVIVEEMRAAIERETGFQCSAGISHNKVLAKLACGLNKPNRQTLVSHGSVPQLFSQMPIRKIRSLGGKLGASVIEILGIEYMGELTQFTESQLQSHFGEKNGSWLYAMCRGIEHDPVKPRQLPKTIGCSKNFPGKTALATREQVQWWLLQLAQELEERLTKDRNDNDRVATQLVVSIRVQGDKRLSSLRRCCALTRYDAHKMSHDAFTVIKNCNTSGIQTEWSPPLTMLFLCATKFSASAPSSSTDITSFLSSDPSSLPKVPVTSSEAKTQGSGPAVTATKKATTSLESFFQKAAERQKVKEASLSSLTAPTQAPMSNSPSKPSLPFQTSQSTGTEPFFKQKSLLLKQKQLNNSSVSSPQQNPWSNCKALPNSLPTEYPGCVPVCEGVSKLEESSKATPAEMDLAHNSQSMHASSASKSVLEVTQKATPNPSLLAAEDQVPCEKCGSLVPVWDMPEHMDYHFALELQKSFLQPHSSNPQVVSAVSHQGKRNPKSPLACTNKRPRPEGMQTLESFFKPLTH

The test addresses DNA polymerase eta (Homo sapiens) (UniProt Q9Y253). The test can be described thus: qHTS for Inhibitors of Polymerase Eta. The following applies: recombinant Pol eta, fluorescent DNA replication assay; series mostly up to 114 µM; activity change, negative = inhibition: at the top concentration. The method, boiled down:
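Fluorescent replication assay: 50 nM final substrate added after a 15 min room-temperature compound preincubation with 10 nM enzyme. Signal taken at 0 min and again at 10 min.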
In general terms: qHTS replaces the single test concentration by a dilution series.
`COc1ccc(CCNC(=O)c2c3c(nc4ccccc24)C(=O)N(C2CCCCC2)C3)cc1OC`: the “activity change, negative = inhibition” value was -22.1% (inactive).
Still for that read-out and setting: under `C/C=C(\C)C(=O)N1CC2(CC(c3cccc(NC(=O)CCCCC)c3)=NO2)C[C@@H]1C(N)=O` (some centres undefined) stands -3.29% (inactive); under `Cc1cc(C)c(C(=O)CSc2nc(C)cc(=O)[nH]2)c(C)c1`, -11.5% (inactive); under `COc1ccc(S(=O)(=O)c2c(Nc3ccc(C)cc3)sc(C(=O)c3ccc(C)cc3)c2N)cc1`, -1.29% (inactive).
`O=C(COC(=O)c1cc(=O)[nH]c2ccccc12)Nc1nc(-c2cccc(Br)c2)cs1`: the “activity change, negative = inhibition” value was -14.7% (inactive).
Regarding `Cc1ccc(NC(=O)c2oc3ccccc3c2C)c([N+](=O)[O-])c1`, the “activity change, negative = inhibition” value is 6.13% (inactive).
On the same count and under the same terms, under `Cc1ccc(CN2CCC(CNC(=O)c3cnn(-c4ccccc4Cl)c3C3CCN(C(=O)OC(C)(C)C)CC3)CC2)cc1` stands -19.5% (inactive); under `Cc1ccc(O)c(NC(=O)CCS(=O)(=O)c2nc(-c3ccc4c(c3)OCO4)cc(C(F)(F)F)n2)c1`, -27.9% (inactive).
For the compound `O=C(CCc1nc(CN2CCN(S(=O)(=O)c3ccc(F)cc3)CC2)no1)N1CCCCC1`, the “activity change, negative = inhibition” value was -11.5% (inactive).
Turning to `CCOc1ccccc1CNCc1c(C(=O)O)c(C)n(Cc2ccc(C)cc2)c1C`, the “activity change, negative = inhibition” value was -12.1% (inactive).
Still for that read-out and setting: under `Cc1cc(C)cc(NS(=O)(=O)c2ccc3[nH]cc(C(=O)N4CCCCC4)c(=O)c3c2)c1` stands -10.1% (inactive).
On to `COc1ccccc1C(=O)NC(=O)COC(=O)c1ccco1`, for which the “activity change, negative = inhibition” value was -6.22% (inactive).
In the case of `O=C(NC1=CC(=O)c2ccccc2C1=O)c1ccccc1`, the Potency was 89.1 µM (active).
Consider `O=C(CCc1ccccc1)NCc1ccc2c(c1)CCN2C(=O)c1ccccc1`, for which the “activity change, negative = inhibition” value is -3.3% (inactive).
As to `Cc1c2cnn(-c3ccccc3)c(=O)c2c(C)n1C(C)C(=O)Nc1ccc(Br)cc1F` (centres undefined), the “activity change, negative = inhibition” value was 0.659% (inactive).
As to `Cn1c(=O)c2ccccc2n(CC(=O)Nc2ccc3c(c2)OCCO3)c1=O`, the “activity change, negative = inhibition” value was 0.575% (inactive).
As to `Cc1ccc(OCCSc2nc(-c3cccs3)nc3cc(=O)[nH]n23)cc1Cl`, the Potency is 79.4 µM (active).
Turning to `CCOc1ccc(C2C(C(=O)Nc3ccc(Cl)cc3)=C(C)Nc3nc(C(F)(F)F)nn32)cc1` (centres undefined), the “activity change, negative = inhibition” value is -0.19% (inactive).
On to `Cc1ccn2c(=O)nc(SCC(=O)NCc3ccc(F)cc3)nc2c1`, for which the Potency is 28.2 µM (active).
In the case of `CCOc1ccc2nc(N3CCCC(C(=O)Nc4cc(C)ccc4C)C3)sc2c1` (centres undefined), the “activity change, negative = inhibition” value is -6.36% (inactive).
For the compound `Cc1cc(C)c2nc(SCC(=O)N(C)C3CCS(=O)(=O)C3)cc(C)c2c1` (centres undefined), the “activity change, negative = inhibition” value is -8.11% (inactive).
In the case of `Cc1ccc(O)c(/C=N/NC(=O)COc2ccc3c(C)cc(=O)oc3c2)c1`, the Potency was 50.1 µM (active).
With `CC(C)(C)CC(=O)Nc1nnc(SCC(=O)NCc2cccs2)s1`, the “activity change, negative = inhibition” value is -15.9% (inactive).
In the case of `Cc1ccc(NS(=O)(=O)c2ccc(N/N=C/c3ccccc3OCC(=O)O)c([N+](=O)[O-])c2)c(C)c1`, the Potency is 70.8 µM (active).
On to `COc1ccc(CCNC(=O)c2cnc3sc(N4CCCCCC4)nn3c2=O)cc1OC`, for which the “activity change, negative = inhibition” value was -23.6% (inactive).
As to `O=C(c1cnn(-c2ccc(F)cc2)c1-n1cccc1)N1CCN(c2ccc(F)cc2)CC1`, the “activity change, negative = inhibition” value is -8.06% (inactive).
As for `Cc1ccc(/C=C2\CCn3c2nc2cc(C(=O)O)ccc2c3=O)c(C)c1`, the Potency was 79.4 µM (active).
`CSc1cccc(NC(=O)CN2C(=O)CCc3cc(S(=O)(=O)N4CCCCC4)ccc32)c1`: the “activity change, negative = inhibition” value was -5.6% (inactive).
As to `COc1ccccc1C(=O)N/C(=C/c1ccc2c(c1)OCO2)C(=O)Nc1cccc(C(=O)O)c1`, the “activity change, negative = inhibition” value is 0.0459% (inactive).
Consider `CCc1nnc2c3ccccc3nc(N3CCN(c4ccc(C)cc4C)CC3)n12`, for which the “activity change, negative = inhibition” value was -12.3% (inactive).
Take `O=c1cc2nc(-c3ccccc3)nc(SCCOc3ccc(Cl)cc3)n2[nH]1`: the “activity change, negative = inhibition” value is -10.2% (inactive).
Turning to `O=C(O)c1ccc(NS(=O)(=O)c2ccc3c(c2)C(=O)c2cc(S(=O)(=O)Nc4ccc(C(=O)O)cc4)ccc2-3)cc1`, the Potency was 39.8 µM (active).
In the case of `CC(=O)c1ccccc1OCc1ccc(C(=O)c2ccccc2)cc1`, the “activity change, negative = inhibition” value was -17.2% (inactive).
As to `COc1ccc(Cn2ccnc2SCC(=O)NCc2ccco2)cc1`, the “activity change, negative = inhibition” value was -10% (inactive).
With `Cc1ccc(Cl)cc1-n1ncc2c(N3CCC(C(N)=O)CC3)ncnc21`, the “activity change, negative = inhibition” value is -16.5% (inactive).
Take `Cc1cccc(NC(c2cccc(F)c2)c2ccc3ccc(C)nc3c2O)n1` (centres undefined): the “activity change, negative = inhibition” value was -3.84% (inactive).
Consider `O=C(O)CSCc1ccc(C(=O)O)o1`, for which the “activity change, negative = inhibition” value was -8.54% (inactive).
With `O=C(CSc1nc(O)c(Cc2ccccc2)c(=O)[nH]1)Nc1nc2c(s1)CCCC2`, the “activity change, negative = inhibition” value is 11.5% (inactive).
For the compound `COc1ccc2cc(-c3nc(Cl)c4c5c(sc4n3)CC(C)CC5)c(=O)oc2c1` (centres undefined), the “activity change, negative = inhibition” value was -7.52% (inactive).
For the compound `Cc1ccc(C)c(Cn2c(=O)n(CCC(=O)NCc3ccc4c(c3)OCO4)c(=O)c3sccc32)c1`, the “activity change, negative = inhibition” value was -20.4% (inactive).
`O=C(O)c1cccc2c1C(=O)N(C1CCCCC1)C2`: the Potency was 31.6 µM (active).
In the case of `CC(=O)c1cccc(Nc2ccc3cc(S(=O)(=O)N4CCC(C)CC4)ccc3n2)c1`, the “activity change, negative = inhibition” value is -25.7% (inactive).
The same measure, in the same setting: under `Cc1oc(-c2ccccc2F)nc1CN1CCC(C(=O)NCCc2ccc(Cl)cc2)CC1` stands 0.184% (inactive).
Same read-out and setting: in the case of `Cc1cccc(C(=O)N2c3nc(-c4ccco4)nn3C3(CCCCC3)[C@@H]3CCCC[C@@H]32)c1` it was -12.1% (inactive).
For the compound `COc1ccc(S(=O)(=O)NCc2cccn2Cc2cccc(C)c2)cc1Cl`, the “activity change, negative = inhibition” value is -14.1% (inactive).
On the same count and under the same terms, under `COc1cc(OC)c(NC(=O)c2cc(S(=O)(=O)N3CCCC3)cn2C)cc1Cl` stands -11.9% (inactive); under `Cc1ccc(C)c(Cn2c(C(=O)O)c(CNCc3cccs3)c3ccccc32)c1`, -8.15% (inactive).
For `Cc1cc(NC(=O)CSc2ncc(C(=O)Nc3ccc(Cl)cc3)c(=O)n2C)no1`, the “activity change, negative = inhibition” value was -17% (inactive).
Regarding `CCS(=O)(=O)C1=NSC2=NC(=O)/C(=C\c3ccc(OS(=O)(=O)c4ccccc4)cc3)C(=N)N21`, the Potency was 20 µM (active).
Consider `CC(=O)c1ccc(NC(=O)CSc2c(C(C)C)cnc3c2c(=O)n(C)c(=O)n3C)cc1`, for which the “activity change, negative = inhibition” value was -13.3% (inactive).
As for `COc1cc(C(=O)N2CCN(C(=O)COc3cccc(C)c3)CC2)cc(OC)c1OC`, the “activity change, negative = inhibition” value was -9.57% (inactive).
Same read-out and setting: in the case of `CCOc1ccc(NC(=O)c2c(NC(=O)Cc3ccccc3)sc3c2CCC(C)C3)cc1` (centres undefined) it was -4.12% (inactive).
For `Cc1ccc(-c2nn(CCC(=O)Nc3ccc(OC(F)(F)F)cc3)c(=O)c3ccccc23)cc1`, the “activity change, negative = inhibition” value was -7.49% (inactive).
Same read-out and setting: in the case of `O=C(c1ccco1)N1CCN(C(=O)c2ccc(COc3ccc(F)cc3)o2)CC1` it was -2.04% (inactive).
Regarding `CN1C(=O)/C(=C/c2ccco2)SC1=Nc1cccc(C(=O)O)c1`, the Potency is 35.5 µM (active).
`COc1cccc(-n2ccn(CC(=O)NCc3ccc(C)cc3)c(=O)c2=O)c1`: the “activity change, negative = inhibition” value is -16% (inactive).
With `COc1ccc(OCc2n[nH]c(=S)n2N)cc1`, the “activity change, negative = inhibition” value is -0.0483% (inactive).
Still for that read-out and setting: under `O=C(NCc1ccc(F)cc1)c1ccc2nc(N3CCCCC3)sc2c1` stands -9.35% (inactive).
Take `Cc1ccc(S(=O)(=O)N2CCC(C(=O)Nc3cc(C)ccc3C)CC2)cc1`: the “activity change, negative = inhibition” value was -13.8% (inactive).
For `CC(C)c1c(O)nc(SCCOc2ccc(Cl)cc2)[nH]c1=O`, the “activity change, negative = inhibition” value was -10.8% (inactive).
The same measure, in the same setting: in the case of `CCCNC(=O)CCC(=O)N1Cc2ccccc2Oc2ncccc21` it was -13.8% (inactive); in that of `CC(=O)c1ccc(N2CCN(C3C(=O)c4ccccc4N3C(C)=O)CC2)cc1` (centres undefined), -11.4% (inactive).
On to `O=C(COC(=O)c1ccc([N+](=O)[O-])o1)NC12CC3CC(CC(C3)C1)C2`, for which the Potency is 79.4 µM (active).
In the case of `COc1cccc(CNC(=O)CCC(=O)N2CC3CCCN3c3ccccc32)c1` (centres undefined), the “activity change, negative = inhibition” value was 2.47% (inactive).
